From PubChem BioAssay (NCI)
Values joined by “and” are separate entries in the source; they are usually repeats but may differ in a detail not shown here. Identical values can stand only once. About 79,000 compounds went through this panel and 15% of them were active in at least one assay; those are over-represented in the sample as a whole. Some structures have more than one record in an assay (separate samples or runs), and their calls can disagree. Active and inactive are the calls of the source. Rule as the data show it: active = growth inhibition above about 70%; inactive = the rest.

Assays:
[1] = NCI Yeast Anticancer Drug Screen. Data for the rad52 strain (AID 147);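 also: 0% = growth of vehicle-treated control cultures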; details: S. cerevisiae rad52 mutant growth inhibition, stronger effect = higher value
How it was run: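 Inhibition of yeast growth, referenced to vehicle controls, was the measured output for a strain with defective DNA damage repair.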

[2] = NCI Yeast Anticancer Drug Screen. Data for the wt1 strain (AID 149);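 also: 0% = growth of vehicle-treated wt1 cultures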; details: S. cerevisiae wt1 strain (SPY 50644) growth inhibition, stronger effect = higher value
How it was run: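 Compounds are added to wt1 yeast cultures. Growth is then measured. Inhibition is expressed relative to vehicle-treated controls.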

[3] = NCI Yeast Anticancer Drug Screen. Data for the rad50EPP+ strain (AID 151);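 also: 0% = growth of vehicle-treated control cultures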; details: S. cerevisiae rad50 mutant strain, stronger effect = higher value
How it was run: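 Genetically defined yeast (rad50EPP+, DNA damage repair alteration) is grown with compound, and inhibition of growth is expressed relative to vehicle-treated controls.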

[4] = NCI Yeast Anticancer Drug Screen. Data for the mgt1 strain (AID 153); details: S. cerevisiae mgt1 mutant growth inhibition, stronger effect = higher value
How it was run: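 In the mgt1 strain, test compounds were added and growth inhibition was determined relative to vehicle-treated controls.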

[5] = NCI Yeast Anticancer Drug Screen. Data for the rad50 strain (AID 155);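 also: 0% = growth of vehicle-only cultures of the same strain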; details: S. cerevisiae rad50 strain growth inhibition, stronger effect = higher value
How it was run: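 Inhibition values express reduced yeast growth in compound-treated cultures relative to vehicle-treated controls.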

[6] = NCI Yeast Anticancer Drug Screen. Data for the mec2-1 strain (AID 157); details: S. cerevisiae mec2-1 strain, stronger effect = higher value
How it was run: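 Each compound was tested on mec2-1 yeast, a strain altered in DNA damage repair or cell cycle control. Growth inhibition is reported relative to vehicle.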

[7] = NCI Yeast Anticancer Drug Screen. Data for the rad14 strain (AID 159);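 also: 0% = growth of vehicle-treated control cultures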; details: S. cerevisiae rad14 strain growth inhibition, stronger effect = higher value
How it was run: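 A mutant yeast strain defective in DNA damage repair is treated with compound; inhibition of its growth is scored against untreated, vehicle-exposed cultures.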

[8] = NCI Yeast Anticancer Drug Screen. Data for the sgs1 mgt1 strain (AID 161);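 also: 0% = growth of cultures given vehicle only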; details: S. cerevisiae sgs1 mgt1 strain, stronger effect = higher value
How it was run: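 Inhibition of yeast growth, normalised to vehicle-treated controls, is reported for a strain bearing genetic alterations in DNA damage repair.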

[9] = NCI Yeast Anticancer Drug Screen. Data for the CLN2oe strain (AID 163);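 also: 0% = growth of vehicle-only control cultures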; details: S. cerevisiae CLN2oe strain, stronger effect = higher value
How it was run: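 First, the altered yeast strain was treated with each compound; second, its growth was measured; finally, inhibition was derived by comparison with vehicle controls.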

[10] = NCI Yeast Anticancer Drug Screen. Data for the cln2 rad14 strain (AID 165);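 also: 0% = growth equal to vehicle treated cultures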; details: S. cerevisiae cln2 rad14 strain, stronger effect = higher value
How it was run: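 Test compounds were added to cln2 rad14 yeast cultures; inhibition of growth was then determined by comparison with vehicle treatment.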

[11] = NCI Yeast Anticancer Drug Screen. Data for the bub3 strain (AID 167); details: S. cerevisiae bub3 mutant strain, stronger effect = higher value
How it was run: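 Steps: expose the mutant yeast strain to compound; grow alongside vehicle-treated cultures; measure growth; express inhibition against the vehicle cultures.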

[12] = NCI Yeast Anticancer Drug Screen. Data for the wt2 strain (AID 169);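 also: 0% = growth of vehicle-treated yeast cultures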; details: S. cerevisiae wt2 strain growth inhibition, stronger effect = higher value
How it was run: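 The panel's yeast strains carry defined changes in DNA repair or cell cycle genes. Each strain is grown with compound, and growth loss is scored relative to vehicle.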

[13] = NCI Yeast Anticancer Drug Screen. Data for the mlh1 strain (AID 171);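 also: 0% = growth of vehicle-treated control cultures of the same strain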; details: S. cerevisiae mlh1 strain growth inhibition, stronger effect = higher value
How it was run: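 Inhibition values reflect reduced yeast growth in the presence of compound, referenced to vehicle controls, using a strain chosen for its alteration in DNA repair or cell cycle control.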

[14] = NCI Yeast Anticancer Drug Screen. Data for the sgs1 strain (AID 173);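 also: 0% = growth of vehicle-only control cultures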; details: S. cerevisiae sgs1 mutant, stronger effect = higher value
How it was run: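 Vehicle-treated cultures served as reference for growth inhibition of a yeast strain altered in DNA damage repair or cell cycle control after compound exposure.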

[15] = NCI Yeast Anticancer Drug Screen. Data for the mlh1 rad18 strain (AID 175); details: S. cerevisiae mlh1 rad18 strain growth inhibition, stronger effect = higher value
How it was run: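 Inhibition values reflect reduced growth of mutant yeast versus vehicle-treated controls following compound exposure; the mutations affect DNA damage repair.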

[16] = NCI Yeast Anticancer Drug Screen. Data for the rad18 strain (AID 177); details: S. cerevisiae rad18 mutant growth inhibition, stronger effect = higher value
How it was run: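 Steps: expose repair-mutant yeast to compound; measure growth; express as inhibition relative to vehicle control.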

[17] = at 5.0 µM (retest, dose inferred, filed as 0.5)
[18] = at 50.0 µM (retest, dose inferred, filed as 5.0)

Measured: growth inhibition

COc1ccc2[nH]cc([C@@H]3C4CCC(C4)[C@H]3NCc3cccc(CN[C@H]4C5CCC(C5)[C@@H]4c4c[nH]c5ccc(OC)cc45)c3)c2c1
inactive: [1]; at 1.2 µM -28% | [1]; at 3.7 µM -23% | [1]; at 11.0 µM -20% | [1]; at 33.0 µM 22% | [2]; at 1.2 µM -33% | [2]; at 3.7 µM -43% | [2]; at 11.0 µM -41% | [2]; at 33.0 µM -8% | [3]; at 1.2 µM -19% | [3]; at 3.7 µM -14% | [3]; at 11.0 µM -7% | [3]; at 33.0 µM -23% | [3]; at 100.0 µM 63% | [4]; at 1.2 µM -36% | [4]; at 3.7 µM -47% | [4]; at 11.0 µM -38% | [4]; at 33.0 µM 42% | [5]; at 1.2 µM -36% | [5]; at 3.7 µM -16% | [5]; [17] -15% | [5]; at 11.0 µM -27% | [5]; at 33.0 µM 51% | [6]; at 1.2 µM -61% | [6]; at 3.7 µM -59% | [6]; [17] -2% | [6]; at 11.0 µM -54% | [6]; at 33.0 µM 26% | [7]; at 1.2 µM -30% | [7]; at 3.7 µM -23% | [7]; at 11.0 µM 0% | [8]; [17] -7% | [9]; at 1.2 µM 36% | [9]; at 3.7 µM 33% | [9]; at 11.0 µM 31% | [9]; at 33.0 µM 63% | [10]; [17] 27% | [11]; at 1.2 µM -25% | [11]; at 3.7 µM -32% | [11]; [17] 7% | [11]; at 11.0 µM -18% | [11]; at 33.0 µM 56% | [12]; at 1.2 µM -41% | [12]; at 3.7 µM -42% | [12]; at 11.0 µM -46% | [12]; at 33.0 µM 20% | [13]; at 1.2 µM -68% | [13]; at 3.7 µM -64% | [13]; at 11.0 µM -60% | [13]; at 33.0 µM 61% | [14]; at 1.2 µM -38% | [14]; at 3.7 µM -37% | [14]; at 11.0 µM -45% | [14]; at 33.0 µM -5% | [15]; [17] 2% | [15]; at 50.0 µM 38.5% | [16]; at 1.2 µM -19% | [16]; at 3.7 µM -10% | [16]; at 11.0 µM -31% | [16]; at 33.0 µM 58%
98.8% (active) and 35.2% (inactive): [11]; at 50.0 µM
99.4% (active) and 61% (inactive): [8]; at 50.0 µM
99.2% (active) and 10.9% (inactive): [6]; at 50.0 µM
98.3% (active) and 55.8% (inactive): [5]; at 50.0 µM
active: [1]; at 100.0 µM 98% | [2]; at 100.0 µM 93% | [4]; at 100.0 µM 98% | [5]; [18] 99% | [5]; at 100.0 µM 97% | [6]; [18] 99% | [6]; at 100.0 µM 97% | [7]; at 33.0 µM 89% | [7]; at 100.0 µM 98% | [8]; [18] 88% | [9]; at 100.0 µM 92% | [10]; [18] 99% | [10]; at 50.0 µM 99.2% and 77.3% | [11]; [18] 98% | [11]; at 100.0 µM 98% | [12]; at 100.0 µM 99% | [13]; at 100.0 µM 97% | [14]; at 100.0 µM 97% | [15]; [18] 99% | [16]; at 100.0 µM 98%

COC(=O)Nc1cn2ccc(C(Cl)=C(Cl)Cl)cc2n1
active: [15]; [18] 78%
inactive: [1]; at 1.2 µM -12% | [1]; at 3.7 µM -17% | [1]; at 11.0 µM -21% | [1]; at 33.0 µM -33% | [1]; at 100.0 µM -16% | [2]; at 1.2 µM -16% | [2]; at 3.7 µM -21% | [2]; at 11.0 µM -33% | [2]; at 33.0 µM -29% | [2]; at 100.0 µM -33% | [3]; at 1.2 µM -27% | [3]; at 3.7 µM -19% | [3]; at 11.0 µM -32% | [3]; at 33.0 µM -27% | [3]; at 100.0 µM -28% | [4]; at 1.2 µM -21% | [4]; at 3.7 µM -17% | [4]; at 11.0 µM -29% | [4]; at 33.0 µM -24% | [4]; at 100.0 µM -22% | [5]; at 1.2 µM -22% | [5]; at 3.7 µM -32% | [5]; [17] 21% | [5]; at 11.0 µM -35% | [5]; at 33.0 µM -36% | [5]; [18] 29% | [5]; at 50.0 µM -4.2% | [5]; at 100.0 µM -32% | [6]; at 1.2 µM 4% | [6]; at 3.7 µM -5% | [6]; [17] 17% | [6]; at 11.0 µM 5% | [6]; at 33.0 µM 3% | [6]; [18] 15% | [6]; at 50.0 µM -9.5% | [6]; at 100.0 µM -4% | [7]; at 1.2 µM 18% | [7]; at 3.7 µM -11% | [7]; at 11.0 µM 1% | [7]; at 33.0 µM -13% | [7]; at 100.0 µM -17% | [8]; [17] 28% | [8]; [18] 40% | [8]; at 50.0 µM -27.6% | [9]; at 1.2 µM 42% | [9]; at 3.7 µM 27% | [9]; at 11.0 µM 35% | [9]; at 33.0 µM 21% | [9]; at 100.0 µM 18% | [10]; [17] 7% | [10]; [18] 21% | [10]; at 50.0 µM -5.65% | [11]; at 1.2 µM -8% | [11]; at 3.7 µM -14% | [11]; [17] 24% | [11]; at 11.0 µM -28% | [11]; at 33.0 µM -21% | [11]; [18] 29% | [11]; at 50.0 µM -24.1% | [11]; at 100.0 µM -20% | [12]; at 1.2 µM -40% | [12]; at 3.7 µM -33% | [12]; at 11.0 µM -50% | [12]; at 33.0 µM -49% | [12]; at 100.0 µM -53% | [13]; at 1.2 µM 29% | [13]; at 3.7 µM 23% | [13]; at 11.0 µM 14% | [13]; at 33.0 µM 10% | [13]; at 100.0 µM 12% | [14]; at 1.2 µM 6% | [14]; at 3.7 µM 2% | [14]; at 11.0 µM -18% | [14]; at 33.0 µM -16% | [14]; at 100.0 µM -11% | [15]; [17] 65% | [15]; at 50.0 µM -12.5% | [16]; at 1.2 µM -16% | [16]; at 3.7 µM -22% | [16]; at 11.0 µM -13% | [16]; at 33.0 µM -39% | [16]; at 100.0 µM -46%
